Screen size: about 400,000 compounds; about 13,000 (3.2%) were called active. A call without a number means that no potency is given here. Another 18% or so got no clear call; they are omitted. The call rests on the fitted dose curve; in most records, active means well fitted cell-killing curve with a large enough effect; inconclusive means small, poorly fitted or top-dose-only effect, or effect the other way; inactive means flat fitted curve, though single readings scatter. Many of the other results were omitted from the sample, so actives are more common in it than they were.
Test: qHTS assay for MDR1-selective chemotherapeutics: Primary screen using the drug-selected MDR subline cells KB-V1; further: nearly all actives have a fitted effect of over 60% in size
Conditions: KB-V1 MDR cells viability, CellTiter-Glo, 72 h; series mostly up to 46.1 µM
Method in brief: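 KB-V1 MDR subline cells in DMEM (phenol-red free, 10% FBS) exposed to compounds in qHTS concentration series for 72 h at 37 degrees C. Viability read by CellTiter-Glo luminescence; concentration-effect curves fitted after normalization and correction.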
In the case of `CC(=O)Nc1cccc(Nc2ccc(C#N)cc2)c1`, the Potency is reported as “inactive”. With `O=C(COc1cccnc1[N+](=O)[O-])Nc1ccc(Cl)cc1F` the Potency was “inactive”. In the case of `CCOC(=O)C1CCN(c2ncnc3c2oc2ccc(Br)cc23)CC1`, the Potency is reported as 20.6 µM (active). In the case of `CC(C)(O)C1=C[N+](=O)CC=C1`, the Potency is reported as “inactive”. For `COc1cccc(C(=O)Nc2cccnc2)c1OC`, the Potency was “inactive”. With `O=C(NCc1ccc(Cl)cc1)NCc1ccc(Cl)cc1` the Potency was “inactive”. For `CC1(C(=O)NS(=O)(=O)c2cccs2)CCN1C(=O)Cc1ccc(-c2ccccc2)cc1` (stereo unspecified), the Potency was “inactive”. In the case of `C[N+](C)(C)CCNC(=O)c1c[nH]c2ccccc12`, the Potency is reported as “inactive”. In the case of `Cn1cccc1/C=N/NC(=O)c1ccc(OC(F)(F)C(F)F)cc1`, the Potency is reported as “inactive”. In the case of `CCC(C(=O)Nc1cc(OC)ccc1OC)n1c(=O)c(C(F)(F)F)nc2ccccc21` (stereo unspecified), the Potency is reported as “inactive”. With `CCc1ccc(N(CC)C(=O)CCn2cnc3onc(-c4ccc(F)cc4)c3c2=O)cc1` the Potency was “inactive”. With `COc1ccc2c(CN3CCN(S(=O)(=O)c4cccs4)CC3)cc(=O)oc2c1` the Potency was 13 µM (active). With `Cc1ccc(-c2csc3nnc(SCC(=O)NCc4ccco4)n23)cc1` the Potency was 9.2 µM (active). With `Fc1ccc(-n2c(Cc3ccccc3)nnc2SCc2nc(-c3ccc(Cl)cc3)no2)cc1` the Potency was 14.6 µM (active). In the case of `O=C(Nc1ncc2c(n1)-c1ccccc1OC2)c1ccc(Cl)cc1`, the Potency is reported as “inactive”. For `C=Cc1ccc(Cn2c(C(=O)O)c(CNC3CCCC3)c3ccc(C)cc32)cc1`, the Potency was “inactive”. With `CCOC(=O)N1CCc2c(sc3c2C(=O)NC(c2ccccc2F)N3)C1` (stereo unspecified) the Potency was “inactive”. With `CCN(CC)c1ccc(NC(=O)CN2CCN(CC(=O)Nc3ccc(Cl)cc3)CC2)cc1` the Potency was “inactive”. With `COc1ccc(Br)cc1CN1CCN(C(=O)c2cccc(OC)c2OC)CC1` the Potency was “inactive”. With `CCCCc1c(-c2ccc(Br)cc2)ncn1CCc1ccccc1OC` the Potency was 20.6 µM (active). In the case of `COC(=O)c1ccccc1N=NNc1ccc([N+](=O)[O-])cc1`, the Potency is reported as “inactive”. With `O=C(OCc1cc2ccccc2[nH]c1=O)c1cccnc1` the Potency was “inactive”. For `Cn1cc(S(=O)(=O)N2CCCCCC2)cc1C(=O)N1CCN(c2ccc(F)cc2)CC1`, the Potency was “inactive”. With `O=C(CSc1nnc(-c2cccs2)n1Cc1ccccc1)N1CCc2ccccc2C1` the Potency was “inactive”. In the case of `COc1ccc(CC(N)c2csc(NC(=O)NC(c3ccccc3)c3ccccc3)n2)cc1` (stereo unspecified), the Potency is reported as “inactive”. With `CCC(=O)N(CCc1ccccc1)Cc1cc2cc(C)ccc2[nH]c1=O` the Potency was “inactive”. In the case of `CC(=O)NC1=NN(C(C)=O)C(C)(CCS(=O)(=O)c2ccc(Cl)c(Cl)c2)S1` (stereo unspecified), the Potency is reported as “inactive”. In the case of `Cn1c(=O)[nH]c(=O)c2c1nc(Br)n2CCCCSc1nc2ccccc2o1`, the Potency is reported as “inactive”. For `CCOC(=O)C1CCN(Cc2ccc(-c3ccccc3)cc2)CC1`, the Potency was “inactive”. For `COc1ccc(S(=O)(=O)N2CCCCC2c2cc(C(=O)NCc3ccc(F)cc3)no2)cc1` (stereo unspecified), the Potency was “inactive”. With `COc1cccc(-c2cc3nc(NCCOc4ccccc4Cl)n(C)c(=O)c3s2)c1` the Potency was “inactive”. In the case of `Cc1[nH]n(-c2ccccc2)c(=O)c1/C=N/NC(=O)c1ccoc1C`, the Potency is reported as “inactive”. With `CC1CCCC(NC(=O)COC(=O)c2ccccc2C(=O)N(C)C2CCCCC2)C1C` (stereo unspecified) the Potency was “inactive”. For `CCOc1ccc(NC(=O)c2cnn(-c3ccccc3)c2-n2cccc2)cc1`, the Potency was “inactive”. For `Cc1cc2nc(-c3ccc(NC(=O)c4cc5ccccc5o4)cc3)oc2cc1C`, the Potency was “inactive”. For `O=C(CSc1nc(C2CC2)nc2ccccc12)Nc1ccc2c(c1)OCCO2`, the Potency was 14.6 µM (active). With `Cc1ccc(-c2noc(CSc3nnc(-c4ccc(Cl)cc4)n3C)n2)cc1` the Potency was “inactive”. With `CCOC(=O)c1cnc(SCC(=O)Nc2ccccc2C(=O)OC)nc1N` the Potency was 2.59 µM (active). For `CNC(=O)c1ccc(-c2nc(CN3CCc4ccccc43)c(C)o2)cc1`, the Potency was “inactive”. With `O=C(C1CCC1)N1CCN(c2ccccc2)CC1` the Potency was “inactive”. With `COc1ccc(S(=O)(=O)N2CCN(CC(=O)N3c4ccccc4CC3C)CC2)cc1OC` (stereo unspecified) the Potency was “inactive”. With `COc1cc(C2CC(=O)Oc3cc(OC)c(OC)c(OC)c32)cc(OC)c1OC` (stereo unspecified) the Potency was “inactive”. In the case of `C[C@H]1CN(c2ccc(Br)cc2)C(=O)[C@@H]1CC(=O)Nc1ccc(Br)cc1`, the Potency is reported as “inactive”. With `O=c1[nH][nH]c2c1[C@H](c1ccc(Cl)cc1)O[C@H](CCc1ccccc1)C2` the Potency was “inactive”. In the case of `CCc1nnc(NC(=O)C2CC(=O)N(c3ccc4c(c3)OCCO4)C2)s1` (stereo unspecified), the Potency is reported as “inactive”. For `CCCNC(=O)c1cc(C2CCCCN2S(=O)(=O)c2cn(C)cn2)on1` (stereo unspecified), the Potency was “inactive”. For `OC(c1ccc(F)cc1)c1ncc(-c2cccc(C(F)(F)F)c2)[nH]1` (stereo unspecified), the Potency was “inactive”. For `c1ccc(CCc2nc(-c3ccncc3)no2)cc1`, the Potency was “inactive”. With `Cc1nn(-c2ccccc2)c(C)c1NC(=O)COc1ccc(Cl)cc1Cl` the Potency was 2.31 µM (active). In the case of `CCCCc1c(-c2ccc(Cl)cc2)ncn1CCc1ccccc1OC`, the Potency is reported as 13 µM (active). For `COc1ccc(C(=O)N2CCCCC2c2cc(C(=O)Nc3ccccc3)no2)cc1` (stereo unspecified), the Potency was “inactive”. For `CCOc1ccccc1NC(=S)C(=C([O-])c1ccc2c(c1)OCCO2)[n+]1ccc(CC)cc1`, the Potency was “inactive”. With `Cc1c(C(=O)NC2CCCCC2)oc2ccccc12` the Potency was “inactive”. For `CCc1ccc(OCCCn2c(CCCNC(=O)C3CCCCC3)nc3ccccc32)cc1`, the Potency was “inactive”. With `CCCCCOC(=O)NCCOC(=O)Nc1ccc(C(=O)OCC)cc1` the Potency was 16.4 µM (active). In the case of `CC1(C(=O)Nc2cccc3cccnc23)CCN1C(=O)CCC1CCCC1` (stereo unspecified), the Potency is reported as “inactive”. In the case of `COc1ccc(CN2C(=O)CC(Cc3ccc(C)cc3)C2=O)cc1OC` (stereo unspecified), the Potency is reported as 18.4 µM (active). For `CCc1nc2c(OCCOc3ccccc3)cccn2c1N(C)C(=O)c1ccc(OC)cc1`, the Potency was “inactive”. With `Cc1ccn(CC(=O)NC2CCCN(Cc3ccccc3F)C2)n1` (stereo unspecified) the Potency was “inactive”. With `O=[N+]([O-])c1ccc(NS(=O)(=O)c2ccccc2)c(Cl)c1` the Potency was 23.1 µM (active). With `COCCCN1C(=O)C(CC(=O)NCc2cccs2)CC(C(=O)N2CCOCC2)=C1C` (stereo unspecified) the Potency was “inactive”. In the case of `COc1ccc(-c2cc(NC(C)=O)c3ncc(-c4cc(OC)c(OC)c(OC)c4)n3c2)cn1`, the Potency is reported as 13 µM (active). In the case of `CNC(=S)NNC(=O)c1ccc(N(C)C)cc1`, the Potency is reported as 11.6 µM (active). With `COCCNc1nc(N)c([N+](=O)[O-])c(NCCO)n1` the Potency was “inactive”. For `O=C(Nc1ccc(Cl)cc1)c1csc([C@@H]2O[C@H](CO)[C@H](O)[C@H](O)[C@H]2O)n1`, the Potency was “inactive”. For `CC1(C)Cc2cccc(OCC(=O)NCc3ccccc3)c2O1`, the Potency was “inactive”.

Source: PubChem BioAssay AID1347076 (National Center for Advancing Translational Sciences (NCATS), 2019)
Potency means the concentration at half of the fitted maximal effect.
